Measured values as given in the supplement of paper PMC6555819.

What was measured:
Experiment in all cases: PBM binding z-score (relative to random genomic background probes); higher = stronger binding; sequences stand for … in GC…GCGATTGACAGCGTAGAATGAAGG
[1] = tested on: FXR:RXRa (NR concentration 270 nM, RXRa partner concentration 90 nM)
Procedure, shortened: (§1)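 The probes on custom Agilent 4×180K protein-binding microarrays were double-stranded, with 34-nt variable regions bearing direct-repeat seeds, single-nucleotide variants, half-site ablations and random human genomic background sequences. Incubation lasted 1 h with ligand-free nuclear receptor dimers in PBS pH 7.4, 2% milk, 0.02% Triton X-100, 1 mM DTT, 0.2 mg/mL BSA and 0.4 mg/ml salmon testes DNA. Antibodies against each partner (one per run) detected bound dimers, and fluorescence scans were regression-normalized. Binding z-scores take the random background probes as reference.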

[2] = tested on: LXRa:RXRa (NR concentration 270 nM, RXRa partner concentration 90 nM)
Procedure, shortened: as §1

[3] = tested on: LXRa homodimer (NR concentration 270 nM)
Procedure, shortened: as §1

[4] = tested on: LXRb:RXRa (NR concentration 270 nM, RXRa partner concentration 90 nM)
Procedure, shortened: as §1

[5] = tested on: LXRb homodimer (NR concentration 270 nM)
Procedure, shortened: as §1

[6] = tested on: PPARa:RXRa (NR concentration 270 nM, RXRa partner concentration 90 nM)
Procedure, shortened: as §1

[7] = tested on: PPARg:RXRa (NR concentration 180 nM, RXRa partner concentration 90 nM)
Procedure, shortened: as §1

[8] = tested on: PPARg:RXRa 270nM:90nM, anti-RXR (NR concentration 270 nM, RXRa partner concentration 90 nM)
Procedure, shortened: as §1

[9] = tested on: PPARg:RXRa 30nM:10nM, anti-RXR (NR concentration 30 nM, RXRa partner concentration 10 nM)
Procedure, shortened: as §1

[10] = tested on: PPARg:RXRa 90nM:30nM, anti-RXR (NR concentration 90 nM, RXRa partner concentration 30 nM)
Procedure, shortened: as §1

[11] = tested on: PPARg:RXRa DBDmut IVT, anti-RXR (DBD mutation: RXRa K156A/R161A, NR concentration 270 nM, RXRa partner concentration 90 nM)
Procedure, shortened: as §1

[12] = tested on: PPARg:RXRa IVT, anti-PPARg (NR concentration 270 nM, RXRa partner concentration 90 nM)
Procedure, shortened: as §1

[13] = tested on: PPARg DBDmut:RXRa IVT, anti-PPARg (DBD mutation: PPARg1 K132A/R137A, NR concentration 270 nM, RXRa partner concentration 90 nM)
Procedure, shortened: as §1

[14] = tested on: PPARg DBDmut IVT, anti-PPARg (DBD mutation: PPARg1 K132A/R137A, NR concentration 270 nM)
Procedure, shortened: as §1

[15] = tested on: PPARg homodimer (NR concentration 180 nM)
Procedure, shortened: as §1

[16] = tested on: PXR:RXRa (NR concentration 270 nM, RXRa partner concentration 90 nM)
Procedure, shortened: as §1

[17] = tested on: PXR homodimer (NR concentration 270 nM)
Procedure, shortened: as §1

[18] = tested on: RARa:RXR (NR concentration 270 nM, RXRa partner concentration 90 nM)
Procedure, shortened: as §1

[19] = tested on: RARa homodimer (NR concentration 270 nM)
Procedure, shortened: as §1

[20] = tested on: RARb:RXRa (NR concentration 270 nM, RXRa partner concentration 90 nM)
Procedure, shortened: as §1

Sequence	PBM binding z-score [1]	PBM binding z-score [2]	PBM binding z-score [3]	PBM binding z-score [4]	PBM binding z-score [5]	PBM binding z-score [6]	PBM binding z-score [7]	PBM binding z-score [8]	PBM binding z-score [9]	PBM binding z-score [10]	PBM binding z-score [11]	PBM binding z-score [12]	PBM binding z-score [13]	PBM binding z-score [14]	PBM binding z-score [15]	PBM binding z-score [16]	PBM binding z-score [17]	PBM binding z-score [18]	PBM binding z-score [19]	PBM binding z-score [20]
CATTACGGGTCACTGACAGGTTATAGCATTTGGA	5.82	5.1	1.52	4.09	0.756	5.54	5.78	5.45	2.2	4.33	4.59	5.02	2.13	1.77	2.69	3.95	0.249	4.95	1.33	4.05
TCTATTAGTTGATTAGGGCAACCGTAACAGCGGA	0.375	0.299	0.215	0.508	0.657	1.05	0.178	2.01	3.91	2.77	2.24	1.65	0.987	1.87	0.942	0.413	0.434	0.681	1.18	0.877
TCGAGTAGGTGAGGGGCATTCAGAATGGCGTCGA	0.283	-0.0871	-0.49	1.21	0.881	1.47	1.99	3.31	1.98	2.63	3.64	3.75	-0.208	0.0293	0.149	0.21	-0.342	-0.0572	-0.832	0.965
CCTACTGGGCCAGAGGTCATTGATTCCAATGCTC	3.89	4.31	4.08	4.28	0.315	5.3	9.61	8.53	9.24	9.4	3.69	4.99	0.0395	-0.7	2.97	4.8	1.58	4.62	0.505	3.63
AGAATGCGGTTATACGTAGATCAGGGAAGAAAGT	-0.295	0.056	-0.263	-0.408	-0.59	-0.235	0.152	-0.304	-0.0964	-0.139	-0.0715	-0.172	-0.724	-0.259	-0.759	-0.417	-0.318	-0.261	-0.54	-0.164
TGTCAAAGTTCAAAGGTAACCTAAGTATCCACAC	7.3	6.43	4.99	5.02	2.06	6.03	8.74	7.74	5.57	7.47	0.886	4.82	1.02	0.289	3	5.7	4.14	6.39	1.28	5.09
ATCTCTAGCTAAGACTCAGTTCAGTGAAGAACGC	0.167	0.272	0.317	-0.057	0.629	-0.233	-0.0864	-0.493	-0.13	-0.144	-0.0797	0.0403	0.405	0.581	0.595	0.728	1.14	0.508	0.699	0.0718
CGTTCAAGGTCAGCAGGTCAGTGAAAGCGACGTG	6.5	4.34	0.93	3.38	0.134	5.37	5.07	5.47	1.95	4.09	3.85	4.34	0.78	0.144	2.98	4.06	1.14	5.42	1.55	5.54
ACTATTAGTTGGCTTAGGGCAACCGATACGACGC	0.0688	-0.0139	0.0233	-0.136	0.573	-0.171	0.739	-0.00108	0.0765	0.0615	0.277	0.0103	0.854	1.29	0.354	-0.139	0.29	0.151	0.786	0.506
AGAACGAGGGCACGCTGAGTTGATTGCAGAGTAG	0.793	0.4	-0.818	-0.114	-1.35	1.94	1.71	1.83	0.402	1.15	4.08	3.53	0.256	0.126	0.222	1.56	-0.0942	0.717	-0.751	2.36
ATATGTAGGTTACATCCGGGTCCTTCAGGCTATG	0.21	1.72	0.152	0.684	0.758	3.17	5.07	4.1	2	3.63	7.33	7.38	2.34	1.87	0.864	0.482	0.298	0.744	0.322	0.999
ATATGTAGGTTACACCCGGGTCATTCAGGCTATG	2.03	4.01	1.46	3.12	0.769	4.84	6.51	5.36	3.01	4.69	7.06	7.68	2.55	1.68	1.71	3.62	1.57	3.89	0.619	2.35
GCTATGAGTTGAAAGGGCAACCGAATGATTCTCG	1.13	1.19	-0.0384	1.24	-0.412	3.11	2.75	3.86	1.58	3.23	0.245	0.754	0.0157	-0.588	0.982	1.62	-0.0077	2.66	0.195	2.45
CAAACTAGGTCACCGAGGTCAAAGTCCGTGCGTA	7	6.22	5.91	5.75	1.25	6.56	10.2	8.39	6.43	8.33	8.69	9.03	4.5	2.89	5.36	6.93	12.2	7.45	1.57	5.18
ACTAGCAGGCAAAGGGTCACTCAAGATTAGTCCG	2.62	2.93	0.422	2.94	-0.218	4.2	5.28	5.86	4.68	6.43	0.313	2.76	-0.0407	-1.05	2.82	3.4	0.241	4.35	1.42	3.42
TCATATAGGTTAACAGGTGAAAGTCCGTAAGTTA	1.57	1.72	0.586	1.72	0.145	3.68	5.44	5.12	4.64	4.91	5.79	5.64	2.16	1.92	1.58	1.46	0.372	1.93	1.1	2.08
TCTTGTAGATCAAGCAAGTTAAGAAAGCCTGAGT	0.00157	-0.0687	-0.36	-0.0255	-0.715	0.295	-0.623	1.01	2.4	1.72	1.73	0.172	-0.613	-0.0624	-0.466	0.15	0.419	0.014	-0.373	0.115
TATACAGGGCCAAAGGCCAGAGTACGAATGTCGA	0.18	0.14	-0.21	-0.197	0.431	1.38	4.12	4.61	2.62	4.32	-0.282	1.6	0.275	-0.0589	0.362	-0.0978	-0.0965	0.479	-0.305	1.53
CGAACTAGGTCAGAACAGGACGGTGAAGGATGAT	0.947	0.319	-0.295	-0.0399	-0.471	2.64	4.74	4.11	2.15	3.38	7.03	7.23	1.59	1.11	0.681	0.143	-0.288	0.525	0.0623	2.55
ATCTCTAGGTAAGACTCAGTTCAGTAAAGAACGC	0.34	0.725	0.918	0.419	0.923	0.152	0.102	0.669	0.474	0.414	1.94	1.31	0.584	0.972	0.82	1.24	1.74	0.263	1.3	0.396
CCTAGTTGGTCAAGATCACACACGCTATAGGTAC	0.117	0.306	0.456	0.468	0.508	0.119	1.18	0.452	0.398	0.0188	1.36	1.04	0.47	1.08	1.14	0.0789	0.685	-0.0472	1.56	1.03
TCATATAGGTAAAAGTGAAAGTCGAACGATATGA	0.173	0.399	-0.314	-0.0823	0.0543	1.84	3.25	4.43	4.62	4.68	3.02	2.69	1.14	1.16	0.424	0.212	0.0345	0.234	0.539	0.22
TCTTGTCGATCAGCAGGTTAAGAAAGCTGGCCAA	0.435	0.635	-0.135	0.381	0.00876	0.714	-0.663	1.47	2.63	1.91	1.61	0.358	-0.732	0.173	0.131	0.254	-0.436	0.75	-0.254	0.466
CTCGAAAGGTCGGTTGTGGTGAGTATACGGATAA	2.01	1.54	0.263	1.67	0.416	2.29	0.242	0.949	-0.0875	0.394	0.261	0.611	-0.0487	0.467	1.3	1.13	0.427	1.81	1.01	3.03
TAGCATAGGTCAGATCGGGCCAGTATACGCTATA	3.66	2.95	-0.198	2.08	-0.138	3.38	1.65	1.67	0.311	1.05	-0.136	0.798	-0.196	-0.529	0.679	2.5	-0.583	2.5	-0.285	3.37
ACTTACGGGTCAGCGAGGTTATAGCACGCGTATA	4.94	3.87	0.399	3.41	0.42	4.9	3.94	4.15	1.13	2.59	1.92	3.48	0.822	0.254	1.62	4.18	1.12	4.25	0.477	4.09
GCTACTTGGTCAGTAAAAGGTCACACACCGGTCG	3.65	4.51	4.98	4.37	1.61	4.59	3.39	4.65	2.3	4.1	1.59	3.24	0.501	1.24	5.33	5.09	1.32	6.09	2.99	4.23
TAGCCGAGGTCATTGGGCCAGTATAGTACGCATC	7.32	5.83	2.5	5.28	1.76	6.2	6.77	6.15	3.26	5.02	2.68	4.59	-0.49	0.82	2.28	5.5	2.28	4.87	0.0596	4.78
TCATATAGGTAAAGAGGTGAAAGTCCGTAAGTTA	1.74	1.63	0.378	1.56	-0.0509	3.46	4.38	4.63	4.83	5	4.95	5.26	1.1	0.188	1.78	1.23	0.825	1.76	1	1.65
